# Experimental data from paper PMC4336329 (PLoS ONE, 2015).
# Out of some 310,000 compounds screened, about 14,000 (4.5%) showed an effect of 50% or more. The effect is printed as a negative number. Shown is part of a subset that was picked to be rich in strong results.
# Target: human ether-à-go-go-related gene (hERG) potassium channel (human, UniProt Q12809)
# Assay: primary screen, population patch clamp on CHO cells stably expressing hERG; higher = less effect of the substance
# 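Also: peak tail current of the secondary pulse compared with the same well before compound.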
# Chain of human ether-à-go-go-related gene (hERG) potassium channel (Q12809 whole entry, looked up): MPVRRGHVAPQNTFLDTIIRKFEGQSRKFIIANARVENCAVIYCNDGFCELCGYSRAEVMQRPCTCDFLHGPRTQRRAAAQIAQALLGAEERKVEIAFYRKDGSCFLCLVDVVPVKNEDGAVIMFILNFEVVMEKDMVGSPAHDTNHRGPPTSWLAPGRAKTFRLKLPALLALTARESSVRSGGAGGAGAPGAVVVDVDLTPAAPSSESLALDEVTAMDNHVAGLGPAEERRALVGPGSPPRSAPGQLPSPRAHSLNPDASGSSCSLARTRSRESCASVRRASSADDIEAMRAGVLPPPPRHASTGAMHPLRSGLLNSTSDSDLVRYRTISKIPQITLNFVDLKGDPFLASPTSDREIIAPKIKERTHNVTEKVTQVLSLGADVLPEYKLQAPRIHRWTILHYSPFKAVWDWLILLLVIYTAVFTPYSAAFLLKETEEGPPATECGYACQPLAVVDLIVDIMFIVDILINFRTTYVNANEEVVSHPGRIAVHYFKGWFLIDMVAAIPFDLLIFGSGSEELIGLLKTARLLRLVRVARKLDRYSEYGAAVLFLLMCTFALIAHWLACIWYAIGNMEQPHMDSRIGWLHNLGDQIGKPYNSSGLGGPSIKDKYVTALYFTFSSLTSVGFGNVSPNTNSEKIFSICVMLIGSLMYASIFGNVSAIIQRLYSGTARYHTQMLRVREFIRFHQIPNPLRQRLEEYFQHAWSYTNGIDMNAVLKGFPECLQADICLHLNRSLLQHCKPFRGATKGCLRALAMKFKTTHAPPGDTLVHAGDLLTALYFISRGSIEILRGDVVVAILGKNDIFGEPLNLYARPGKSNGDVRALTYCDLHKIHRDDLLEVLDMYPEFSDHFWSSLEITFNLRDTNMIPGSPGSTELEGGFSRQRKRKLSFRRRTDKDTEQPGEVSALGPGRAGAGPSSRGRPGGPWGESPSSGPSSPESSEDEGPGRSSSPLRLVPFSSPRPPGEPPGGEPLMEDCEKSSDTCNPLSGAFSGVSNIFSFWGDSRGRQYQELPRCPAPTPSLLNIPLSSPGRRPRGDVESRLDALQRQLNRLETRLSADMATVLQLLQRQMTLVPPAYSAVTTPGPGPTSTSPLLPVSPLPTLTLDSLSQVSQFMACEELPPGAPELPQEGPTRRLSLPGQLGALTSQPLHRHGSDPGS
row,Structure (SMILES),"hERG current change (%, negative = inhibition) at 10uM [%]"
1,CCc1ccc(C(=O)N/N=C/c2cccc3ccccc23)nc1,1.8
2,O=C(COc1ccc(S(=O)(=O)N2CCCCC2)cc1)NCc1cccnc1,3.06
3,CCOc1ccc(N2CCc3c(C)nc(SC)nc32)cc1,-2.26
4,CN(C)CCCN(C(=O)c1ccc(S(=O)(=O)N2CCOCC2)cc1)c1nc2ccc(F)cc2s1.Cl,-58.7
5,CC(C)(C)c1ccc(C(=O)/C=C2\NC(=O)CS2)cc1,-9.16
6,Cn1c2c(c(=O)n(C)c1=O)C(c1cc3c(cc1Br)OCO3)CC(=O)N2 (stereo not shown),3.46
7,CCOC(=O)C1(Cc2cccc(OC)c2)CCN(CC(O)CO)CC1 (stereo not shown),-4.39
8,Cc1cc(=O)cc(C)n1-c1ccc(F)cc1F,0.384
9,Cl.O=C(CN1CCN(Cc2ccccc2)CC1)Nc1ccc2c(c1)CCC2,-47.6
10,CCOC(=O)N1CCN(c2nc(-c3ccccc3)c3ccccc3n2)CC1,5.1
11,O=C(CSc1nnc2scc(-c3ccc(Cl)cc3)n12)NCc1ccco1,-15.9
12,COc1ccccc1C(CNC(=O)c1ccc(-c2ccccc2Cl)o1)N1CCCC1 (stereo not shown),-72.2
13,COCCN(C(=O)CSc1nnc(C)n1-c1ccc(C)cc1)c1c(N)n(Cc2ccccc2)c(=O)[nH]c1=O,-2.83
14,COc1cc(C(=O)OCC(=O)NCc2ccc(F)cc2)ccc1OCC(C)C,21.1
15,COc1ccc(NS(=O)(=O)c2ccc(N3CCCC3)c(NC(=S)Nc3cccc(S(=O)(=O)N(C)C)c3)c2)cc1,18.1
16,CSc1nc(NCCCN(C)C)c2c3c(sc2n1)CN(C)CC3,1.56
17,COc1ccccc1NC(=O)c1cc(OC)c(OC)cc1[N+](=O)[O-],4.44
18,CC1CN(C(=O)C(C)OC(=O)c2ccc3ncsc3c2)CC(C)O1 (stereo not shown),20.1
19,C=CCNC(=O)c1ccc2c3n(nc2c1)-c1ccc(C)cc1CO3,-24.6
20,O=C(Cc1ccccc1)N1CCN(Cc2ccc([N+](=O)[O-])cc2)CC1,-63.4
21,O=C(CCC1CCCN(Cc2ccc(O)c(Cl)c2)C1)NCc1ccccc1F (stereo not shown),-43.2
22,O=C(Nc1nc2ccc(SC(F)F)cc2s1)c1ccc(NS(=O)(=O)c2ccc(F)c(F)c2)cc1,-8.03

row,Structure (SMILES),"hERG current change (%, negative = inhibition) at 10uM [%]"
1,CCn1c(=O)cc(OCC(=O)O)c2ccccc21,10.6
2,O=C(CN1CCN(C(C(=O)Nc2ccc(F)cc2)c2ccccc2)CC1)NC1CC1 (stereo not shown),-27.8
3,Cc1sc2nc(SCc3ccc(C(=O)O)cc3)n(Cc3ccco3)c(=O)c2c1C,-59.2
4,O=C(COC(=O)CC1CCCC1)Nc1cccc(F)c1,-1.79
5,c1ccc(NC2=NCCN2CCC2CCCC2)cc1,-24
6,Cc1ccc(N(CCC(=O)N2CCOCC2)S(=O)(=O)c2ccccc2)cc1,-8.57
7,CCCCN1C(=O)NC(=O)C2(Cc3c(nc4ccccn4c3=O)N3CCc4ccccc4C32)C1=O (stereo not shown),-16.6
8,O=[N+]([O-])c1ccc(-n2ccnc2)cc1,7.95
9,COC(=O)CN1C(=S)N(C)C(=O)/C1=C/c1cccs1,5.21
10,COC(=O)CSc1nnc(-c2ccoc2C)n1-c1ccc(C)cc1,-37
11,Cc1ccc(S(=O)(=O)N2c3ccccc3NC(=O)CC2C)cc1 (stereo not shown),10.5
12,CC(=O)Nc1ccccc1NC(=O)C/C(C)=N/NC(=O)Cc1cccc2ccccc12,10.8
13,O=C1CC[C@@H](CN(Cc2ccccn2)Cc2nc(-c3ccc(C(F)(F)F)cc3)no2)N1,-62.7
14,CC(=O)N1CC2(C)CN(C(C)=O)CC(C)(C1)C2,23.8
15,CN(Cc1ccc(C#CCCO)cc1)CC1CCCN(CCc2ccc(Cl)cc2)C1 (stereo not shown),-70.9
16,COc1ccc(C(=O)CSc2nnc(-c3cccnc3)n2Cc2ccco2)cc1,-42.9
17,Cc1cc(C(=O)NNC(=O)CCCOc2ccccc2)c(C)o1,0.675
18,COc1cc(/C=N/Nc2nc(Nc3ccccc3)nc(N3CCOCC3)n2)ccc1OC(=O)c1ccco1,13.6
19,N#Cc1nc(COc2ccccc2Cl)oc1NCc1ccc(F)cc1,0.159
20,O=C(O)c1cc2c(cc1NC(=O)c1c(F)cccc1Cl)OCCCO2,5.08
21,Cc1ncc(CN2CCN(Cc3ccccc3)C(CCO)C2)s1 (stereo not shown),1.08
22,Cc1cc(C)cc(NC(=S)N2CCN(c3ccccn3)CC2)c1,-1.07

row,Structure (SMILES),"hERG current change (%, negative = inhibition) at 10uM [%]"
1,CCN(CC)CC(O)Cn1c2ccccc2c2ccccc21 (stereo not shown),-16
2,COc1cccc(NC(=O)C(=O)NCC(c2ccco2)N2CCc3ccccc3C2)c1 (stereo not shown),-9.29
3,c1cc2c(cc1C1=NNC(=NC3CC3)SC1)OCCO2,16.8
4,COc1ccc(C[C@H]2CN3C(=NC[C@@H]3Cc3ccc(O)cc3)N2C[C@H](C)NC(=O)CCC2CCCCC2)cc1,-66.1
5,CNC(C)C(=O)NC(C(=O)N1CCCC1C(=O)NNc1ccccc1)C(C)C.O=CO (stereo not shown),5.01
6,COc1ccc(-c2cc(=O)oc3cc(OC(C)C(=O)NCc4ccccn4)ccc23)cc1 (stereo not shown),-54.8
7,CCCN(C(=O)c1cnccn1)c1c(N)n(Cc2ccccc2)c(=O)[nH]c1=O,0.0848
8,O=[N+]([O-])c1ccc(CN2CCN(c3ccc(Cl)cc3)CC2)o1,-2.29
9,COc1ccc(CCNC(=O)c2cc3c(=O)n4cccc(C)c4nc3s2)cc1OC,21.3
10,Cc1nn(-c2ccccc2)c(C)c1NC(=O)COC(=O)c1cccc(OC(F)F)c1,-38.1
11,CC(C)(SC(=S)N1CCCCCC1)C(=O)O,24.3
12,COc1cccc(NC(=S)N(CCCN2CCOCC2)Cc2cn(C)c3ccccc23)c1,-10.7
13,CCN(CC)S(=O)(=O)c1ccc(N2CCOCC2)c(NC(=O)CNCCc2ccccc2)c1.O=C(O)C(=O)O,-63.8
14,COc1ccc(N2CCCC2=N)c(OC)c1.Cl,12.7
15,COC(=O)c1cc(S(=O)(=O)N2CCN(c3ccccc3)CC2)c[nH]1,7.6
16,CCn1c(SCC(=O)N2CCc3ccccc32)nnc1-c1ccncc1,-7.04
17,Clc1ccc(OCc2nc(-c3ccccn3)n[nH]2)cc1,-55.6
18,CC(NC(=O)C1CC1)C(c1cccs1)N1CCN(c2ccccc2)CC1 (stereo not shown),-0.284
19,Cc1ccc(CSc2ccc(S(=O)(=O)N3CCCC3)cn2)cc1,-4.27
20,COCC(=O)N1CCC(n2nccc2NC(=O)c2ccccc2OC)CC1,-1.85
21,CCOC(=O)C1(C)NC(c2ccco2)C2C(=O)N(c3ccccc3)C(=O)C21 (stereo not shown),10.4
22,CSCCC(NS(=O)(=O)c1ccc(Cl)cc1)C(=O)OCc1c(Cl)cccc1Cl (stereo not shown),6.45

row,Structure (SMILES),"hERG current change (%, negative = inhibition) at 10uM [%]"
1,O=S(=O)(Nc1cc(F)ccc1F)c1cccc2nsnc12,11.6
2,COc1ccc2nc(NC(=O)CSc3nnc(C)n3N)sc2c1,0.177
3,CCOC(=O)C1SC2(C(F)(F)C(F)F)CC1(O)c1c(c(OC)c3occc3c1OC)O2 (stereo not shown),-3.47
4,COc1ccc(N2CCN(CCCNC(=O)Cn3c(=O)c4cccn4c4ccccc43)CC2)cc1,-43.7
5,Cc1ccc(-n2ncc3c2CC(C)(C)CC3NC(=O)CCn2cncn2)cc1 (stereo not shown),-76.8
6,O=C(CNc1ccc2c(c1)OCO2)N/N=C\c1ccccc1Cl,3.98
7,COc1nc(N/N=C/c2ccccc2F)nc(N2CCCCC2)n1,-15.6
8,CC1CC(C)CN(S(=O)(=O)c2cccc3nsnc23)C1 (stereo not shown),4.61
9,Cc1ccc(-n2nc3c(=O)n(CC(=O)NCCC4=CCCCC4)nc(C)c3c2C)cc1,2.08
10,CCCOC(=O)Nc1ccccc1C(N)=O,4.61
11,CC12CCC(C/C1=N\OC(=O)c1c(F)cccc1F)C2(C)C (stereo not shown),-0.495
12,O=C(CS(=O)(=O)c1cn(Cc2ccc(F)cc2)c2ccccc12)N1CCCCC1,-0.405
13,CCC(Cc1ccccc1)NC(=O)CCc1ccccc1 (stereo not shown),13.5
14,O=c1c2ccccc2nc(-c2ccco2)n1CCCn1ccnc1,-53.9
15,Cc1cccc(OCC(O)CN2CCN(CCN3C(=O)c4cccc5cccc(c45)C3=O)CC2)c1C (stereo not shown),-35.7
16,COc1ccccc1/C=C/CN1CCCC(CCC(=O)NCc2ccccc2F)C1 (stereo not shown),-65.7
17,COc1ccc(CCNC(=S)Nc2cc(C)ccc2C)cc1,-15.9
18,COc1ccc2[nH]c(=O)c(CN(C(=O)C(C)C)c3ccccc3OC)cc2c1,-2.54
19,O=C(Cc1ccccc1)NCCC1=CCCCC1,9.32
20,CC(OC(=O)c1ccc2ncsc2c1)C(=O)N1CCCC1 (stereo not shown),-56.9
21,C/C=C/c1ccc(OCCN2CCc3ccccc3C2)c(OC)c1,-77.7
22,S=C(NCC1CCCO1)Nc1ccccc1 (stereo not shown),25.5
